Activity calls are given as the source filed them. Unless noted, no rule for the calls is given here.

Z-score and composite z-score data for eight molecules are collected here from PubChem BioAssay.

Experiment [1] in a line: compound effects on lung adenocarcinoma cell viability – A549, calcein-AM fluorescence, 48 h, basal, profiling panel (AID 1162). Also: test concentration not given here. To be noted: higher = more signal.
The nature of experiment [2]: compound effects on differentiated 3T3-L1 adipocyte viability – cell-based, 3T3-L1 adipocytes, calcein-AM fluorescence, 48 h, basal, profiling panel (AID 1163). Also: test concentration not given here. The following applies: 3T3-L1 adipocytes viability, higher = more signal.
Experiment [3] can be described thus: compound effects on hepatocellular carcinoma cell viability – HepG2, calcein-AM fluorescence, 48 h, basal, profiling panel (AID 1164). Also: test concentration not given here. The following applies: higher = more signal.
Experiment [4] can be described thus: compound effects on multiple myeloma cell viability – MM1S, calcein-AM fluorescence, 48 h, basal, profiling panel (AID 1165).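 Also: viability of MM1S multiple myeloma cells under basal unstimulated conditions; test concentration not given here.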 To be noted: higher = more signal.
Experiment [5] can be described thus: calcein-AM signal in unstimulated myeloma cells – cell-based, calcein-AM fluorescence, 48 h, PK04 Diversity Set, profiling panel (AID 1166).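 Also: cells grown under basal conditions without added stimulus; test concentration not given here.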 To be noted: RPMI8226 myeloma viability, higher = more signal.
Experiment [6] is described as follows: JC-1 mitochondrial signal, unstimulated HepG2 cells – cell-based, JC-1 fluorescence, 24 h, 100 nL compound, profiling panel (AID 1167). Also: test concentration not given here. To be noted: HepG2 mitochondrial potential, higher = more signal.
A short description of experiment [7]: JC-1 mitochondrial signal, unstimulated adipocytes – cell-based, JC-1 fluorescence, 3T3-L1 adipocytes, 24 h, 100 nL compound, profiling panel (AID 1168). Also: test concentration not given here. To be noted: JC-1 mitochondrial fluorescence, higher = more signal, called active from +8 up or from −8 down.
Experiment [8] in a line: JC-1 mitochondrial signal, unstimulated myeloma cells – cell-based, JC-1 fluorescence, RPMI8226, 24 h, 100 nL compound, profiling panel (AID 1169). Also: test concentration not given here. To be noted: JC-1 mitochondrial potential fluorescence, higher = more signal.
Experiment [9] can be described thus: JC-1 mitochondrial signal, unstimulated MM1S myeloma – cell-based, JC-1 fluorescence, 24 h, 100 nL compound, profiling panel (AID 1170). Also: test concentration not given here. To be noted: MM1S mitochondrial potential, higher = more signal.
Experiment [10] can be described thus: resazurin metabolic signal in A549 cells – cell-based, resazurin fluorescence, 24 h, PK04 Diversity Set, profiling panel (AID 1171). Also: test concentration not given here. To be noted: A549 viability, higher = more signal, called active from +8 up or from −8 down. (In general: The colour change of resazurin is a common sign of viable cells or microbes.)
Experiment [11] is described as follows: resazurin metabolic signal in HepG2 cells – cell-based, resazurin fluorescence, 24 h, PK04 Diversity Set, profiling panel (AID 1172). Also: test concentration not given here. The following applies: HepG2 viability, higher = more signal.
Experiment [12] in a line: budding yeast growth changes without added modifier – OD600, strain BY4716, 24 h, basal condition, primary screen (AID 1173). To be noted: S. cerevisiae BY4716 growth, OD600, 24 h; higher = more signal, called active from +8 up or from −8 down.
A short description of experiment [13]: viability profiling in MM1S myeloma cells – cell-based, resazurin fluorescence, basal, 24 h, PK04 Diversity Set, profiling panel (AID 1174). Also: test concentration not given here. The following applies: higher = more signal, called active from +8 up or from −8 down.
For experiment [14], the target named is Dihydroorotate dehydrogenase (quinone), mitochondrial (Plasmodium falciparum (isolate 3D7)) (UniProt Q08210). The experiment in a line: inhibition of P. falciparum DHODH – biochemical, C-terminal His tag, absorbance 600 nm, primary screen (AID 1175).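 Also: recombinant parasite enzyme with a five histidine tag at its C terminus; test concentration not given here.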 The following applies: PfDHODH enzyme, DCIP absorbance 600 nm; higher = more signal, called active from +8 up or from −8 down.
Sequence of Dihydroorotate dehydrogenase (quinone), mitochondrial (Plasmodium falciparum (isolate 3D7)) (Q08210 whole entry, looked up): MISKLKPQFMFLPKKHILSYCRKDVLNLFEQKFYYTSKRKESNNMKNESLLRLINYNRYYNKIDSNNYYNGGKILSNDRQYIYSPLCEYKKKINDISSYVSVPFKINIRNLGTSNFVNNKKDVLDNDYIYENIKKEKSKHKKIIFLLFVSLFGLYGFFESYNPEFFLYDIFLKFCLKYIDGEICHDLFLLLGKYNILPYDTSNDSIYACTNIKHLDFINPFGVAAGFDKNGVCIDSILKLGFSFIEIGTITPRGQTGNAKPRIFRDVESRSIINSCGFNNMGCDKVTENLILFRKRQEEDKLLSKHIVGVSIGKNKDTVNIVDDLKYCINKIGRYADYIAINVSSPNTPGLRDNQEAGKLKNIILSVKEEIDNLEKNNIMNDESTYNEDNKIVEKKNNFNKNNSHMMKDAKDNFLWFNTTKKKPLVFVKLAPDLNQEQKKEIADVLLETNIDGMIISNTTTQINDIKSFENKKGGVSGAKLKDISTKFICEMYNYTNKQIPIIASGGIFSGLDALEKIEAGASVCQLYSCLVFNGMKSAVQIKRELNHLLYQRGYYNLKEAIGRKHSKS

A short description of experiment [15]: inhibition of PAO1 biofilm formation – strain PAO1, LB-PBS medium, absorbance 600 nm, primary screen (AID 1176). Also: test concentration not given here. The following applies: P. aeruginosa PAO1 growth/biofilm, A600, 12 h; higher = more signal.
Experiment [16] in a line: growth modulation of vineyard yeast isolate – strain RM11-1a, OD600, basal, 24 h, primary screen (AID 1177).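 Also: cultures grown under basal conditions with no added stressor; test concentration not given here.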 To be noted: S. cerevisiae RM11-1a growth, OD600, 24 h; higher = more signal, called active from +8 up or from −8 down.
Experiment [17] in a line: growth of efflux-deficient E. coli DRC39 – strain DRC39, OD650, 24 h, E. coli filamentation inducers, primary screen (AID 1178).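 Also: growth measured as culture turbidity by optical density at 650 nm; test concentration not given here.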 The following applies: E. coli DRC39 acrAB, higher = more signal, called active from +8 up or from −8 down.
A short description of experiment [18]: growth of efflux-deficient E. coli DRC39 – strain DRC39, OD650, 48 h, E. coli filamentation inducers, primary screen (AID 1179).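 Also: screen aims at cell division blockers that make cells filament.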 To be noted: E. coli DRC39 delta-acrAB growth, higher = more signal, called active from +8 up or from −8 down.
Experiment [19] can be described thus: viability profiling in RPMI8226 myeloma cells – cell-based, resazurin fluorescence, basal, 24 h, PK04 Diversity Set, profiling panel (AID 1180).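 Also: RPMI8826 multiple myeloma cell line at 5000 cells per well; test concentration not given here.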 The following applies: higher = more signal.
Experiment [20] concerns the target E3 ubiquitin-protein ligase XIAP (Homo sapiens) (UniProt P98170). The experiment in a line: small molecules binding XIAP protein – biophysical, small-molecule microarray, fluorescence 635 nm, primary screen (AID 1181).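 Also: score merges 667 nm emission and signal to noise over triplicate slides.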 The following applies: higher = more signal.

Sequence of E3 ubiquitin-protein ligase XIAP (Homo sapiens) (P98170 whole entry, looked up): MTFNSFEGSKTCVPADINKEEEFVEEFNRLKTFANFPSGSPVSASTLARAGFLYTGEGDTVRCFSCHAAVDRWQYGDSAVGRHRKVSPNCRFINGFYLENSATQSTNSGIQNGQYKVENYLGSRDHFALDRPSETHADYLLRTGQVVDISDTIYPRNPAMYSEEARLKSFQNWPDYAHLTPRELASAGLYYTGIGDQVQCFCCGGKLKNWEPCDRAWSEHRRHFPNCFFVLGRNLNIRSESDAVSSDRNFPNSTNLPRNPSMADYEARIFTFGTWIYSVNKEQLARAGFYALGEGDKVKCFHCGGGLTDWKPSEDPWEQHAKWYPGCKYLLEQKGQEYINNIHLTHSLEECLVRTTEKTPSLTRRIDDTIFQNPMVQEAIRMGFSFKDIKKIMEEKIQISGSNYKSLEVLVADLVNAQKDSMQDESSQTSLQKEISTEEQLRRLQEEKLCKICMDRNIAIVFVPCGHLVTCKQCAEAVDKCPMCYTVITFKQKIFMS

Regarding `CCCCCCCCCCC(O)C1C=CC2C(=O)N(C)C(=O)C2N1NC(=O)OC(C)(C)C` (stereo not given), the z-score in experiment [1] was -3.85; in [2], 0.0766; in experiment [3], -5.09; in experiment [4], -3.91; in [5] it was -4.14; in experiment [6], -3.31. In addition, the z-score in experiment [7] is -0.464 (inactive); in experiment [8], -0.946; in experiment [9] it was -2.37; in [10], -3.67 (inactive); in [11] it was -5.01; in experiment [12], -5.22 (inactive). Moreover, the z-score is -4.74 (inactive) in experiment [13]; 0.0337 (inactive) in experiment [15]; 1.05 (inactive) in experiment [16]; -0.235 (inactive) in experiment [17]; -1.45 (inactive) in experiment [18]; -5.64 in experiment [19]. For the same molecule, the composite z-score in experiment [14] was 1.1 (inactive); in experiment [20], 0.109.

Turning to `O=C1O[C@H](c2ccccc2)[C@H](c2ccccc2)N2[C@H]1[C@@H](C(=O)O)[C@]1(C(=O)Nc3ccc(C#CC4=CCCCC4)cc31)[C@H]2c1ccc(O)cc1`, the z-score in [1] was 0.576; in [2], -0.029; in experiment [3] it was 0.85; in [4], -3.14; in experiment [5], -2.25; in [6], -3.42. Besides, the z-score was 0.0262 (inactive) in experiment [7]; -1.03 in experiment [8]; -0.657 in experiment [9]; 0.391 (inactive) in [10]; -0.176 in experiment [11]; -1.73 (inactive) in experiment [12]. Besides, the z-score in [13] was 0.248 (inactive); in experiment [15] it was 1.42 (inactive); in experiment [16] it was 0.168 (inactive); in experiment [17], -0.448 (inactive); in experiment [18], -0.174 (inactive); in [19], -0.0705. The composite z-score was -4.56 (inactive) in experiment [14] and 0.0938 in experiment [20].

On to `CCOC(=O)[C@H]1[C@@H]2C(=O)N3CCC[C@H]3[C@H](O[Si](C(C)C)(C(C)C)C(C)C)[C@H]2C=C2CCN(S(=O)(=O)c3ccc(C)cc3)C[C@H]21`, for which the z-score was 0.487 in experiment [1]; 0.302 in experiment [2]; -1.18 in [3]; -2.91 in experiment [4]; -4.09 in [5]; 1.51 in experiment [6]. The z-score was -0.603 (inactive) in experiment [7]; -1.06 in experiment [8]; -0.814 in [9]; -0.742 (inactive) in experiment [10]; -1.01 in experiment [11]; 0.212 (inactive) in experiment [12]. For the same molecule, the z-score was -1.84 (inactive) in [13]; 0.318 (inactive) in experiment [15]; -0.598 (inactive) in experiment [16]; -0.146 (inactive) in experiment [17]; -0.641 (inactive) in experiment [18]; -3.37 in experiment [19]. Moreover, the composite z-score in experiment [14] is -0.627 (inactive); in experiment [20] it was -0.148.

`CCCC[C@@H](O)C1=C(COc2ccccc2)C[C@H]2C(=O)N(C)C(=O)[C@H]2[C@H]1CO`: the z-score is 0.683 in experiment [1]; 0.0659 in [2]; 1.54 in experiment [3]; 0.196 in [4]; 0.131 in experiment [5]; 1.11 in experiment [6]. For the same molecule, the z-score in experiment [7] was 0.56 (inactive); in experiment [8] it was 0.547; in experiment [9], -2.03; in [10], -0.703 (inactive); in [11], -0.0624; in experiment [12] it was -3.78 (inactive). The z-score in experiment [13] is 0.147 (inactive); in [15], 0.613 (inactive); in experiment [16], -3.3 (inactive); in [17], 1.6 (inactive); in experiment [18], 1.41 (inactive); in experiment [19], 0.296. Moreover, the composite z-score was -1.85 (inactive) in [14] and -0.127 in experiment [20].

For `CN(C)C(=O)[C@@]1(Cc2ccccc2CN=[N+]=[N-])N=C(c2ccc(OCCCO)cc2)O[C@H]1c1ccccc1CN=[N+]=[N-]`, the z-score was -0.446 in [1]; -0.182 in [2]; -1.29 in experiment [3]; -1.42 in experiment [4]; -3.77 in experiment [5]; 1.11 in [6]. In addition, the z-score in experiment [7] is -1.34 (inactive); in experiment [8], -1.12; in [9] it was -2.11; in experiment [10], -0.67 (inactive); in experiment [11], -1.43; in experiment [12], 1.12 (inactive). Further, the z-score in experiment [13] was -2.15 (inactive); in [15], 1.35 (inactive); in experiment [16], 2.07 (inactive); in [17] it was 0.117 (inactive); in [18], -0.435 (inactive); in experiment [19], -3.29. The composite z-score in experiment [14] is 2.07 (inactive); in [20], 0.172.

On to `CC(CO)N1C(=O)[C@@H]2[C@H]3C(=O)OCC=C[C@H]3OC23C=CCN(Cc2ccccc2)C(=O)[C@@H]13` (stereo not given in full), for which the z-score in [1] was -0.0849; in [2] it was 0.847; in experiment [3] it was -1.35; in [4], 1.17; in experiment [5] it was 0.0239; in [6], -0.378. In addition, the z-score is 0.508 (inactive) in experiment [7]; -0.0286 in experiment [8]; 0.491 in [9]; 0.881 (inactive) in experiment [10]; 1.44 in experiment [11]; -0.319 (inactive) in experiment [12]. The z-score in experiment [13] is 1.01 (inactive); in experiment [15], 0.745 (inactive); in experiment [16], -1.21 (inactive); in [17], 0.518 (inactive); in experiment [18] it was 0.075 (inactive); in experiment [19], 1.28. Also, the composite z-score in experiment [14] is -1.07 (inactive); in experiment [20] it was 0.184.

As for `O=C(NCC(F)(F)F)[C@@H]1c2ccccc2C(=O)N(Cc2cc(F)cc(C(F)(F)F)c2)[C@H]1c1ccc(CO)cc1`, the z-score is 0.792 in [1]; 0.929 in experiment [2]; -0.158 in experiment [3]; 0.227 in experiment [4]; -0.202 in [5]; 1.23 in experiment [6]. For the same molecule, the z-score in experiment [7] is 0.00233 (inactive); in experiment [8], -0.656; in experiment [9], -0.389; in experiment [10], 0.44 (inactive); in experiment [11] it was -0.16; in [12], -0.359 (inactive). In addition, the z-score in experiment [13] is 0.0875 (inactive); in experiment [15] it was 0.221 (inactive); in [16] it was 0.933 (inactive); in experiment [17] it was 0.647 (inactive); in [18] it was -0.0858 (inactive); in experiment [19], 0.867. The composite z-score in experiment [14] is 0.94 (inactive); in [20], -0.126.

With `O=C(NCC(F)(F)F)[C@@H]1c2ccccc2C(=O)N(Cc2ccc(OC(F)(F)F)cc2)[C@H]1c1ccc(CO)cc1`, the z-score is 0.0723 in experiment [1]; -0.302 in [2]; -0.27 in [3]; -0.404 in [4]; -0.207 in experiment [5]; 1.66 in experiment [6]. Further, the z-score in experiment [7] is 0.506 (inactive); in experiment [8], 0.941; in experiment [9], -0.54; in [10] it was 1.01 (inactive); in [11], 1.09; in experiment [12], -1.13 (inactive). In addition, the z-score in experiment [13] was 0.482 (inactive); in experiment [15], -0.177 (inactive); in experiment [16], 0.0971 (inactive); in [17], 0.504 (inactive); in experiment [18], 0.632 (inactive); in experiment [19], 1.04. The composite z-score in experiment [14] was -0.504 (inactive); in [20], 0.104.
